ADAM10 inh – inhibitors of human ADAM10 | recombinant ADAM10, EDANS/DABCYL FRET peptide cleavage, 3 h | AID 720582 | hit rate 0.62% among 370,000 | inhibition, % at 7 µM | O14672;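 active = inhibition above a per-campaign cutoff equal to the mean of compounds falling between control-based bounds plus 3 SD, cut at about 20% in these data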
Target sequence (O14672 214-748 limits assumed): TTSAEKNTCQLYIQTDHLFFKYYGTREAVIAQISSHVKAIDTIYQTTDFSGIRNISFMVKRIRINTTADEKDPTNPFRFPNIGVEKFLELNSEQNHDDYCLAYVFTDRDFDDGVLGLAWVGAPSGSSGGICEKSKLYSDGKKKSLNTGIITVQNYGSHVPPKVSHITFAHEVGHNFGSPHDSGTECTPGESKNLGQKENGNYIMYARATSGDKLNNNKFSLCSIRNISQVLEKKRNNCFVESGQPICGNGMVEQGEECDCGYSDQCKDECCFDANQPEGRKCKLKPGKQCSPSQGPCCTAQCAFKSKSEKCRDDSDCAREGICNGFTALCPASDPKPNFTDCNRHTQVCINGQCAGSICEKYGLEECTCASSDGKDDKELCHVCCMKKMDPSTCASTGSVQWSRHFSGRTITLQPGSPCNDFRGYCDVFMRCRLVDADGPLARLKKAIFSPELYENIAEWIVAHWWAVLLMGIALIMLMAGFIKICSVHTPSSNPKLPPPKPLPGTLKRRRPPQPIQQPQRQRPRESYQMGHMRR
KLK7 zymogen act – activators of human kallikrein-7 zymogen. P49862. purified proKLK7, EDANS-DABCYL substrate fluorescence; 100% is mature enzyme control, 0% vehicle. activation, % at 7 µM. hit rate 0.9% among 370,000. AID 652039;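 active = activation above the mean of all tested compounds plus 3 SD, computed per campaign excluding outliers beyond control limits, cut at about 13% in these data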
ADAM17 inh – ADAM17 inhibition, QFRET primary screen | recombinant ADAM17, EDANS/DABCYL FRET peptide cleavage | hit rate 0.83% among 370,000 | P78536 | inhibition, % at 6.95 µM;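 active = inhibition above the mean of compounds lying between control limits plus 3 SD, set per campaign, cut at about 8.5% in these data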
V-ATPase pH – alters yeast V-ATPase proton transport. response, % at 10 µM. AID 504577. S. cerevisiae, pHLuorin cytosolic pH fluorescence. hit rate 0.37% among 350,000; in the data active = response mostly above about 7.3%, no sharp cut-off; inactive = mostly below about 5.4%; also: actives read high
ADAM10 confirm – confirmation of inhibitors of human ADAM10 | shares compounds with ADAM10 inh | ADAM10 QFRET peptide cleavage, EDANS fluorescence | inhibition, % at 6.95 µM | hit rate 1% among 2,100;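 active = inhibition above about 20% chosen separately for each screening run, limit read from the data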
ADAM17 counter – counter-screen for ADAM10 exosite inhibitors: inhibitors of human ADAM17; ADAM17 QFRET peptide cleavage, EDANS fluorescence; AID 743214; hit rate 0.5% among 2,100; inhibition, % at 6.95 µM; shares compounds with ADAM10 inh;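 active = mean triplicate inhibition above the solvent-only control wells' mean plus 3 SD, cut at about 12% in these data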
ADAM10 ctr – counter-screen for ADAM17 exosite inhibitors: inhibitors of human ADAM10; inhibition, % at 6.95 µM; shares compounds with ADAM17 inh; hit rate 47% among 2,900; recombinant ADAM10, EDANS/DABCYL FRET peptide cleavage, 3 h;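 active = mean inhibition over the triplicate runs exceeds the activity threshold set in the earlier primary screen, cut at about 20% in these data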
ADAM17 confirm – confirmation of inhibitors of human ADAM17 | shares compounds with ADAM17 inh | recombinant ADAM17, EDANS/DABCYL QFRET peptide cleavage | inhibition, % at 6.95 µM | hit rate 65% among 2,900;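 active = mean inhibition across replicates above the hit cutoff set in the primary screen, cut at about 8.5% in these data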
Large screens that a line does not name were inactive (follow-up assays come after a bar, where shown). In the library only some 2.3% were active in any assay of this set; here they are far more common.

CCCCNC(=S)N1CCN(CC)CC1	none
O=C(CSc1nc2ccccc2nc1N1CCOCC1)NCc1ccc(Cl)cc1Cl	none (no result: V-ATPase pH)
Cc1ccc(C)c(OCCC(=O)OCC(=O)Nc2cc(S(=O)(=O)N3CCCCC3)ccc2C)c1	ADAM10 inh 25, ADAM17 inh 11 | ADAM10 confirm inactive | ADAM17 counter inactive | ADAM10 ctr 45 | ADAM17 confirm 21
O=C(N1CCOCC1)N1CC[C@H]2[C@H](CCCN2Cc2ccccc2)C1	none (no result: V-ATPase pH)
COc1ccc(C(CC(=O)c2ccc(C)cc2)Nc2ccc([N+](=O)[O-])cc2)cc1 (stereo not given)	ADAM10 inh 20, ADAM17 inh 14 | ADAM10 confirm inactive | ADAM17 counter inactive | ADAM10 ctr inactive | ADAM17 confirm 13
COc1ccccc1N1CCN(C2=Nc3cccc4cccc2c34)CC1	none
Cc1nn(CC(=O)NCCCN2CCN(Cc3ccccc3)CC2)c(=O)c2cc(-c3ccccc3)nn12	none
CN1[C@@H](Cc2ccccc2)COc2cccc(N3CCSCC3)c2S1(=O)=O	none (no result: V-ATPase pH)
O=C(NCc1cccc(F)c1)C1CCC(=O)N(CCc2cccc(F)c2)C1 (stereo not given)	none
C=CCC[C@H](Cc1ccc(F)cc1)C(=O)OC[C@@H](Cc1c[nH]c2ccccc12)NC(=O)[C@@H](CC=C)CC(=O)NCCO	ADAM10 inh 27, ADAM17 inh 17 | ADAM10 confirm inactive | ADAM17 counter inactive | ADAM10 ctr 35 | ADAM17 confirm 17
COc1ccc(S(=O)(=O)N(C)C[C@@H]2OCCCC[C@H](C)Oc3ccc(NC(=O)Nc4ccc(C(F)(F)F)cc4)cc3C(=O)N([C@H](C)CO)C[C@H]2C)cc1	ADAM10 inh 34, ADAM17 inh 13 | ADAM10 confirm inactive | ADAM17 counter inactive | ADAM10 ctr 46 | ADAM17 confirm 24
Cc1cccc(C)c1OCC(=O)N(Cc1ccc(Cl)cc1)C1CCS(=O)(=O)C1 (stereo not given)	ADAM10 inh 20, ADAM17 inh 9.2 | ADAM10 confirm inactive | ADAM17 counter inactive | ADAM10 ctr inactive | ADAM17 confirm inactive
O=C1CCc2cc(S(=O)(=O)N3CCN(c4ccccc4Cl)CC3)ccc2N1	none (no result: V-ATPase pH)
CCN(CC)S(=O)(=O)c1cccc(C(=O)Oc2cccc(NC(=O)c3cccs3)c2)c1	ADAM10 inh 27, ADAM17 inh 9.3 | ADAM10 confirm inactive | ADAM17 counter inactive | ADAM10 ctr 22 | ADAM17 confirm 13
O=C(/C=C/c1ccc(Cl)cc1)N1CCN(c2c(Cl)cccc2[N+](=O)[O-])CC1	ADAM10 inh 23, ADAM17 inh 12 | ADAM10 confirm inactive | ADAM17 counter inactive | ADAM10 ctr inactive | ADAM17 confirm 8.7
Nc1[nH]c(C(=O)c2ccccc2)c(-c2ccc(O)cc2)c1C(=O)NCCc1c[nH]c2ccccc12	none (no result: KLK7 zymogen act, V-ATPase pH)
CCCCCOC(=O)Nc1ccc(S(=O)(=O)Nc2cccc([N+](=O)[O-])c2)cc1	ADAM10 inh 27, ADAM17 inh 11 | ADAM10 confirm inactive | ADAM17 counter inactive | ADAM10 ctr 24 | ADAM17 confirm 13
Cc1ccc(-c2csc(N3CCC(NS(=O)(=O)c4ccc5c(c4)OCCO5)CC3)n2)cc1	ADAM10 inh 24, ADAM17 inh 13 | ADAM10 confirm inactive | ADAM17 counter inactive | ADAM10 ctr 20 | ADAM17 confirm 15
CCn1c2ccccc2c2cc(NS(=O)(=O)c3ccccc3C)ccc21	ADAM10 inh 25, ADAM17 inh 9.4 | ADAM10 confirm inactive | ADAM17 counter inactive | ADAM10 ctr 21 | ADAM17 confirm 12
C[C@@H]1CN([C@H](C)CO)C(=O)c2cc(NC(=O)Nc3ccc(C(F)(F)F)cc3)ccc2O[C@H]1CN(C)S(=O)(=O)c1cccs1	ADAM10 inh 29, ADAM17 inh 13 | ADAM10 confirm inactive | ADAM17 counter inactive | ADAM10 ctr 49 | ADAM17 confirm 33
C=CCC[C@@H](Cc1ccc(F)cc1)C(=O)OC[C@H](Cc1c[nH]c2ccccc12)NC(=O)[C@H](CC=C)CC(=O)N(CCO)Cc1ccccc1	ADAM10 inh 21, ADAM17 inh 12 | ADAM10 confirm inactive | ADAM17 counter inactive | ADAM10 ctr 55 | ADAM17 confirm 27
O=C(NCC1CCCO1)C(c1cccs1)N(Cc1ccccc1)C(=O)c1ccc(-c2ccccc2)[nH]1 (stereo not given)	ADAM10 inh 30, ADAM17 inh 12 | ADAM10 confirm inactive | ADAM17 counter inactive | ADAM10 ctr inactive | ADAM17 confirm 14
COc1ccc(Cl)cc1-c1n[nH]c(=S)n1C1CCCCC1	ADAM10 inh 29, ADAM17 inh 8.7 | ADAM10 confirm inactive | ADAM17 counter inactive | ADAM10 ctr 34 | ADAM17 confirm 21
O=C(NN1C(=O)c2ccccc2NC12CCCCC2)c1ccccc1	none
COc1ccc(C(=O)Nc2ccc(S(=O)(=O)N3CCCC3)cc2)cc1	none
Cc1cccc(OCCCSc2nc3ccccc3[nH]2)c1	ADAM10 inh 21, ADAM17 inh 10 | ADAM10 confirm inactive | ADAM17 counter inactive | ADAM10 ctr inactive | ADAM17 confirm 9.8
CCOc1ccc(C(=O)CCC(=O)Nc2ccc(C)c(S(=O)(=O)N3CCCCC3)c2)cc1	ADAM10 inh 28, ADAM17 inh 9.1 | ADAM10 confirm inactive | ADAM17 counter inactive | ADAM10 ctr 27 | ADAM17 confirm 13
CC(C)(C)c1ccc(S(=O)(=O)Nc2ccc(C(O)(C(F)(F)F)C(F)(F)F)cc2)cc1	ADAM10 inh 62, ADAM17 inh 27 (no result: V-ATPase pH) | ADAM10 confirm inactive | ADAM17 counter inactive | ADAM10 ctr 54 | ADAM17 confirm 31
NC(=O)C1CCN(c2nc(-c3ccc(N)cc3)cs2)CC1	none (no result: KLK7 zymogen act, V-ATPase pH)
OC(c1ccc(F)c(F)c1)c1nc(-c2ccc(F)c(Cl)c2)cs1 (stereo not given)	ADAM10 inh 22, ADAM17 inh 8.9 (no result: V-ATPase pH) | ADAM10 confirm inactive | ADAM17 counter inactive | ADAM10 ctr 36 | ADAM17 confirm 16
CCOc1cc(C(c2c(C)[nH][nH]c2=O)c2c(C)[nH][nH]c2=O)ccc1OCc1ccc([N+](=O)[O-])cc1	none
COCCOC(=O)c1c(C)n(C)c2ccc(OC(=O)c3c(OC)cccc3OC)cc12	ADAM10 inh 21, ADAM17 inh 10 | ADAM10 confirm inactive | ADAM17 counter inactive | ADAM10 ctr inactive | ADAM17 confirm 9.1
CC(C)CNc1cccc2c1S(=O)(=O)N(Cc1cccc(F)c1)[C@@H](C)[C@H](c1ccccc1)O2	none (no result: V-ATPase pH)
O=C(NCc1ccccc1)OC1CC2CC1[C@H]1CCCCN1C2 (stereo not given in full)	none (no result: V-ATPase pH)
